Source: the OligoGym collection
Further: reference of the scale not given here.

Each sequence was assayed against HIST2H2AB (assay: pooled miR-30 sensor sort-seq; sequence = guide strand). Conditions: shRNA.
Sequence TTCGTCATTCCTCACGGCTAGT has a sensor-assay potency score (higher = more potent) of -0.686. For GTAACTTGTTGAGCTCTTCGTC, the sensor-assay potency score (higher = more potent) was -0.977. TTGGGCAACAGGACAGCCTGGA gave a sensor-assay potency score (higher = more potent) of 0.319. TTGTGACTCTCCGTTTTCTTGG showed a sensor-assay potency score (higher = more potent) of -0.765. Sequence TGGATATTGGGCAAGACGCCGC has a sensor-assay potency score (higher = more potent) of -1.14. Sequence TTGAGCTCTTCGTCATTCCTCA has a sensor-assay potency score (higher = more potent) of 0.203. TGACTCTCCGTTTTCTTGGGCA was tested, and the sensor-assay potency score (higher = more potent) was 0.0701. AACTTGTTGAGCTCTTCGTCAT gave a sensor-assay potency score (higher = more potent) of -0.274. ACTTGTTGAGCTCTTCGTCATT showed a sensor-assay potency score (higher = more potent) of -1.57. Sequence TAACTTGTTGAGCTCTTCGTCA has a sensor-assay potency score (higher = more potent) of -0.534. Work on TCTTCGTCATTCCTCACGGCTA yielded a sensor-assay potency score (higher = more potent) of -1.31. For TTTTCTTGGGCAACAGGACAGC, the sensor-assay potency score (higher = more potent) was -1.07.
